# Several values for one entry are separate records, joined by “and”; a condition that tells them apart may be missing. Identical values can stand only once. Results filed as inconclusive are left out. Entries that show only a call come without a potency. Activity calls are given as the source filed them. Calls come from the whole dose curve; as a rule, active = well fitted curve in the direction sought with a large enough effect; inconclusive = small, poorly fitted or top-dose-only effect, or another doubt; inactive = no such curve, though single readings can be large; an effect the other way counts as inactive or inconclusive.
# What was measured:
# [1] = system: Zika virus NS2B-NS3 protease (unlinked); test: Optimization of GU AMC qHTS for Zika virus inhibitors: Unlinked NS2B-NS3 protease assay (AID 1347151); note: nearly all actives have a fitted effect of over 80% in size; note: potency is the fitted concentration of half-maximal effect
# Procedure, shortened: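 Fluorescence read-out (340 nm ex / 450 nm em) of AMC peptide cleavage, taken immediately and after 15 min at room temperature (~20% conversion). Enzyme was the unlinked NS2B–NS3 complex at 25 nM in Tris pH 8.0 buffer.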
# [2] = system: Zika virus NS2B-NS3 protease; test: Primary screen GU AMC qHTS for Zika virus inhibitors (AID 1347154); note: nearly all actives have a fitted effect of over 70% in size; note: potency is the fitted concentration of half-maximal effect
# Procedure, shortened: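 Fluorogenic AMC-substrate cleavage by noncovalent NS2B-NS3 protease complex (25 nM, pH 8.0 Tris buffer with Tween 20) followed for 15 minutes at room temperature (~20% conversion). Percent inhibition from ex340/em450 signal change, fitted by 4-parameter Hill equation.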
# [3] = system: Zika virus NS2B-NS3 protease (linked construct); test: Confirmatory screen NINDS AMC qHTS for Zika virus inhibitors (AID 1347152); note: nearly all actives have a fitted effect of over 70% in size; note: potency is the fitted concentration of half-maximal effect
# Procedure, shortened: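 Linked NS2B-NS3 1 nM, Tris pH 8.0/0.01% Tween 20; cpd 15 min RT dark; + Nle-KRR-AMC 10 µM (Km 18.3 µM); read 0 and 15 min, 340/450 nm; %inh vs controls, 4-param Hill.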
# [4] = system: Zika virus NS2B-NS3 protease (unlinked complex); test: Confirmatory screen GU AMC qHTS for Zika virus inhibitors (AID 1347153); note: nearly all actives have a fitted effect of over 70% in size;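 for potency: enzyme at 25 nM with substrate at 10 µM below its Km of 18.3 µM; potency is the fitted concentration of half-maximal effect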
# Procedure, shortened: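 Noncovalent NS2B hydrophilic domain/NS3 protease complex (25 nM) in 10 mM Tris-HCl pH 8.0, 0.01% Tween 20 was preincubated 15 min at room temperature with compounds. Then 10 µM AMC substrate (Km 18.3 µM) was added; fluorescence was read over 15 min and fitted to a 4-parameter Hill equation.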
# [5] = Confirmatory screen NINDS Rhodamine qHTS for Zika virus inhibitors (AID 1347161); note: nearly all actives have a fitted effect of over 60% in size; note: potency is the fitted concentration of half-maximal effect
# Procedure, shortened: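 Purified linked NS2B-NS3 protease (NS2B hydrophilic domain joined to NS3 protease by flexible linker), 25 nM in 10 mM Tris-HCl pH 8.0, 0.01% Tween 20. Compounds titrated, 15 min preincubation at room temperature; 1.5 microM Rhodamine110 substrate, FITC fluorescence change over 15 min.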
# [6] = system: Zika virus NS2B-NS3 protease (linked); test: 384 well plate NINDS AMC confirmatory qHTS for Zika virus inhibitors (AID 1347163); note: potency is the fitted concentration of half-maximal effect; nearly all actives have a fitted effect of over 50% in size
# Procedure, shortened: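 Enzyme (5, 30 or 60 nM final) first met test compounds for ~15 min. The AMC-tagged peptide Ac-VKTGKR-AMC followed at 30 microM. Fluorescence was then recorded at 25 min and scaled against no-enzyme and no-inhibitor wells.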
# [7] = system: Zika virus NS2B-NS3 protease (unlinked complex); test: Primary screen GU Rhodamine qHTS for Zika virus inhibitors: Unlinked NS2B-NS3 protease assay (AID 1347159); note: nearly all actives have a fitted effect of over 60% in size
# Procedure, shortened: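 Buffer 10 mM Tris-HCl pH 8.0, 0.01% Tween 20. Unlinked protease 25 nM; compound preincubation 15 min, RT, protected from light. Substrate Rhod110, 1.5 microM; ~15% conversion in 15 min.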
# [8] = system: Zika virus NS2B-NS3 protease (linked construct); test: Primary screen NINDS Rhodamine qHTS for Zika virus inhibitors (AID 1347160); conditions: outcome: dose series up to 57.1 µM unless noted; note: nearly all actives have a fitted effect of over 55% in size
# Procedure, shortened: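 Aprotinin served as in-plate control. Conditions: 25 nM linked NS2B-NS3, pH 8.0 Tris buffer, titrated compounds, 15 min preincubation and 15 min reaction with 1.5 microM Rhod110 substrate at room temperature.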
smiles,measurement,setting,value
CC(=O)OCC(CCn1cnc2cnc(N)nc21)COC(C)=O,Potency,[1],26.7 µM (active)
CCN1CCCC1CNC(=O)c1cc(S(=O)(=O)CC)c(N)cc1OC (centres undefined),Potency,[1],inactive
same,Potency,[2],inactive
Cn1c(=O)c2[nH]cnc2n(C)c1=O,Potency,[1],inactive
same,Potency,[2],inactive
C[C@H]1c2cccc(O)c2C(O)=C2C(=O)[C@]3(O)C(O)=C(C(N)=O)C(=O)[C@@H](N(C)C)[C@@H]3[C@@H](O)[C@@H]21,Potency,[1],inactive
same,Potency,[3],inactive
same,Potency,[4],inactive
same,Potency,[5],62.1 µM (active)
same,Potency,[6],63.1 µM (active)
Nc1ccn([C@H]2CC[C@@H](CO)O2)c(=O)n1,Potency,[1],inactive
same,Potency,[2],inactive
CC1COc2c(N3CCN(C)CC3)c(F)cc3c(=O)c(C(=O)O)cn1c23 (centres undefined),Potency,[1],15 µM (active)
same,Potency,[3],24.1 µM (active) and 27.1 µM (active)
same,Potency,[4],27.1 µM (active)
same,Potency,[2],28.7 µM (active) and 24.1 µM (active)
same,Potency,[5],inactive
CCOC(=O)Nc1ccc(NCc2ccc(F)cc2)nc1N,Potency,[1],23.8 µM (active)
same,Potency,[3],inactive
same,Potency,[4],inactive
same,Potency,[5],inactive
COc1cc2c(c(OC)c1OC)-c1ccc(OC)c(=O)cc1[C@@H](NC(C)=O)CC2,Potency,[1],inactive
same,Potency,[2],inactive
NC(=O)OCC(COC(N)=O)c1ccccc1,Potency,[1],inactive
same,Potency,[2],inactive
CN(C)CCOC(c1ccccc1)c1ccccc1,Potency,[1],inactive
same,Potency,[2],inactive
CN1C2CCC1CC(OC(=O)C(CO)c1ccccc1)C2 (centres undefined),Potency,[1],inactive
same,Potency,[2],inactive
CN(C)CCCN1c2ccccc2CCc2ccc(Cl)cc21,Potency,[1],inactive
same,Potency,[2],inactive
CCOC(=O)c1ncn2c1CN(C)C(=O)c1cc(F)ccc1-2,Potency,[1],inactive
same,Potency,[2],inactive
CC(C)NCC(O)c1ccc(O)c(O)c1 (centres undefined),Potency,[1],inactive
same,Potency,[2],inactive
NCCS(=O)(=O)O,Potency,[1],inactive
same,Potency,[2],inactive
CCc1cccc2c3c([nH]c12)C(CC)(CC(=O)O)OCC3 (centres undefined),Potency,[1],inactive
same,Potency,[2],inactive
CC(C)(Oc1ccc(C2CC2(Cl)Cl)cc1)C(=O)O (centres undefined),Potency,[1],inactive
same,Potency,[2],inactive
O=C1Cc2cc(CCN3CCN(c4nsc5ccccc45)CC3)c(Cl)cc2N1,Potency,[1],26.7 µM (active)
same,Potency,[3],34.1 µM (active)
same,Potency,[2],inactive
same,Potency,[7],inactive
same,outcome,[8],inactive
same,Potency,[5],inactive
COc1cc2nc(N3CCN(C(=O)c4ccco4)CC3)nc(N)c2cc1OC,Potency,[1],26.7 µM (active)
same,Potency,[3],10.5 µM (active)
same,Potency,[5],inactive
Cc1cnc(C(=O)NCCc2ccc(S(=O)(=O)NC(=O)NC3CCCCC3)cc2)cn1,Potency,[1],inactive
same,Potency,[3],inactive
same,Potency,[4],inactive
same,Potency,[5],inactive
OCCN(CCO)c1nc(N2CCCCC2)c2nc(N(CCO)CCO)nc(N3CCCCC3)c2n1,Potency,[1],26.7 µM (active)
CN(C)c1nc(N(C)C)nc(N(C)C)n1,Potency,[1],inactive
same,Potency,[2],inactive
CN1CCN(CCCN2c3ccccc3Sc3ccc(Cl)cc32)CC1,Potency,[1],inactive
same,Potency,[2],inactive
CN(C)CCC=C1c2ccccc2C=Cc2ccccc21,Potency,[1],inactive
same,Potency,[2],inactive
COc1ccc2c(c1)c(CC(=O)O)c(C)n2C(=O)c1ccc(Cl)cc1,Potency,[1],inactive
same,Potency,[2],inactive
NCCCCCC(=O)O,Potency,[1],inactive
same,Potency,[2],inactive
O=C1c2c(O)ccc(O)c2C(=O)c2c(NCCNCCO)ccc(NCCNCCO)c21,Potency,[1],inactive
same,Potency,[2],inactive
CC(CCc1ccc(O)cc1)NCCc1ccc(O)c(O)c1 (centres undefined),Potency,[1],inactive
same,Potency,[2],inactive
Cn1cnc2c1c(=O)[nH]c(=O)n2C,Potency,[1],inactive
same,Potency,[2],inactive
C[C@](N)(Cc1ccc(O)c(O)c1)C(=O)O,Potency,[1],inactive
NC(=O)NO,Potency,[1],inactive
same,Potency,[2],inactive
CN(Cc1cnc2nc(N)nc(N)c2n1)c1ccc(C(=O)N[C@@H](CCC(=O)O)C(=O)O)cc1,Potency,[1],21.2 µM (active)
same,Potency,[4],inactive
Cn1c(=O)c2c(ncn2C)n(C)c1=O,Potency,[1],inactive
same,Potency,[2],inactive
OCCN1CCN(CCCN2c3ccccc3Sc3ccc(C(F)(F)F)cc32)CC1,Potency,[1],inactive
same,Potency,[2],inactive
CN1CCC(=C2c3ccccc3CC(=O)c3sccc32)CC1,Potency,[1],inactive
same,Potency,[2],inactive
CC(C(=O)O)c1cccc(C(=O)c2ccccc2)c1 (centres undefined),Potency,[1],inactive
same,Potency,[2],inactive
NC12CC3CC(CC(C3)C1)C2,Potency,[1],inactive
same,Potency,[2],inactive
COc1ccc(CCN(C)CCCC(C#N)(c2ccc(OC)c(OC)c2)C(C)C)cc1OC (centres undefined),Potency,[1],inactive
same,Potency,[2],inactive
COc1nc(C)nc(Cl)c1NC1=NCCN1,Potency,[1],inactive
same,Potency,[2],inactive
COc1cc2nc(N3CCN(C(=O)C4COc5ccccc5O4)CC3)nc(N)c2cc1OC (centres undefined),Potency,[1],26.7 µM (active)
same,Potency,[2],9.07 µM (active) and 24.1 µM (active)
CN1CCN2c3ccccc3Cc3ccccc3C2C1 (centres undefined),Potency,[1],inactive
same,Potency,[2],inactive
CC[N+](CC)(CC)CCOc1cccc(OCC[N+](CC)(CC)CC)c1OCC[N+](CC)(CC)CC,Potency,[1],inactive
same,Potency,[2],inactive
CCC1(C)CC(=O)NC1=O (centres undefined),Potency,[1],inactive
same,Potency,[2],inactive
Cc1cc(C(C)(C)C)cc(C)c1CC1=NCCN1,Potency,[1],inactive
same,Potency,[2],inactive
CCOC(=O)C(C)(C)Oc1ccc(Cl)cc1,Potency,[1],inactive
same,Potency,[2],inactive
CN1CCN(C2=Nc3cc(Cl)ccc3Nc3ccccc32)CC1,Potency,[1],inactive
same,Potency,[2],inactive
